The nature of experiment [1]: qHTS assay to identify aromatase inhibitors - cell viability counter screen (AID 743084).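 Further: cells stimulated with testosterone during compound exposure; nearly all actives have a fitted effect of over 55% in size.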 Further: potency means the concentration at half of the fitted maximal effect. For orientation: qHTS replaces the single test concentration by a dilution series.
In experiment [2] the target is Aryl hydrocarbon receptor (Homo sapiens) (UniProt P35869). The experiment in a line: qHTS assay to identify small molecule that activate the aryl hydrocarbon receptor (AhR) signaling pathway (AID 743085).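 Further: HG2L7.5c1 human HepG2 liver cells with stably integrated DRE-driven firefly reporter; series mostly up to about 70 µM; nearly all actives have a fitted effect of over 15% in size.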 The method in brief:
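Luminescence read-out: ONE-Glo reagent, 30 min at room temperature, in HG2L7.5c1 HepG2 reporter cells treated 24 h at 37C. Viability was measured beforehand by CellTiter-Fluor fluorescence after 30 min at 37C.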

For experiment [3], the target named is Peroxisome proliferator-activated receptor gamma (Homo sapiens) (UniProt P37231). The experiment in a line: qHTS assay to identify small molecule antagonists of the peroxisome proliferator-activated receptor gamma (PPARg) signaling pathway (AID 743191; calls by dose curve; further: series mostly up to about 63 µM; nearly all actives have a fitted effect of over 30% in size). The method in brief:
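GeneBLAzer PPARg UAS-bla HEK293H cells carrying a UAS-driven beta-lactamase reporter were plated at 3000 cells/well, preincubated 5 h at 37C, then given compound for 17 h at 37C; LiveBLAzer B/G FRET substrate was read after 1 h at room temperature.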

Experiment [4] is described as follows: qHTS assay to identify small molecule antagonists of the peroxisome proliferator-activated receptor gamma (PPARg) signaling pathway - cell viability counter screen (AID 743194). Further: nearly all actives have a fitted effect of over 55% in size. The method in brief: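 PPARg-UAS-bla HEK293H cells were plated, rested 5 h at 37 C, then treated with compounds plus rosiglitazone (50 nM final) for 17 h at 37 C; viability was then read by CellTiter-Glo luminescence after 30 min at room temperature.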

Experiment [5] is described as follows: qHTS assay for small molecule agonists of the antioxidant response element (ARE) signaling pathway (AID 743202; active means well fitted activation curve with a large enough effect in the signal ratio in the repeat runs, not every such curve was filed as active; the % refers to the signal ratio). The method, boiled down:
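Steps: seed ARE-bla HepG2 cells (2,000/well); incubate 5 h at 37 C; add compounds by pin tool; incubate 16 h at 37 C; add FRET substrate; read fluorescence after 2 h at RT.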

Experiment [6] is described as follows: qHTS assay for small molecule agonists of the antioxidant response element (ARE) signaling pathway - cell viability counter screen (AID 743203; calls by dose curve; further: nearly all actives have a fitted effect of over 55% in size). The method in brief: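 Parallel cytotoxicity read-out for the ARE-bla screen: HepG2 reporter cells, 16 hrs with compounds, then CellTiter-Glo luminescence.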
A short description of experiment [7]: qHTS assay for small molecule activators of the heat shock response signaling pathway - cell viability counter screen (AID 743209). Further: nearly all actives have a fitted effect of over 50% in size. Further: potency means the concentration at half of the fitted maximal effect. The method in brief:
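To flag cytotoxic compounds, HSE-bla HeLa cells plated at 1500 cells/well were dosed for 5 h at 37 C, followed by the reporter FRET read and then CellTiter-Glo, with luminescence recorded 30 min after reagent addition.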

Experiment [8] can be described thus: qHTS assay for small molecule activators of the heat shock response signaling pathway (AID 743210; active means well fitted activation curve with a large enough effect in the signal ratio in the repeat runs, with a control signal flat, not every such curve was filed as active; the % refers to the signal ratio;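 further: HeLa cells with beta-lactamase reporter driven by heat shock elements; series mostly up to about 63 µM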). The method, boiled down:
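Activation of heat shock element-controlled beta-lactamase expression is measured in HeLa cells by LiveBLAzer FRET fluorescence, with compound exposure lasting 5 h at 37 C and substrate loading 2.5 h at room temperature.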

Experiment [9] addresses Peroxisome proliferator-activated receptor gamma (Homo sapiens) (UniProt P37231). The experiment in a line: qHTS assay to identify small molecule agonists of the peroxisome proliferator-activated receptor gamma (PPARg) signaling pathway (AID 743094; active means well fitted activation curve with a large enough effect in the signal ratio in the repeat runs, not every such curve was filed as active; the % refers to the signal ratio). The method in brief: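 Fluorescence-based beta-lactamase readout in HEK293H PPARg UAS-bla cells after 17 h compound exposure (37C) and 1 h B/G FRET substrate incubation at room temperature.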

Experiment [10] is described as follows: qHTS assay to identify small molecule that activate the aryl hydrocarbon receptor (AhR) signaling pathway - cell viability counter screen (AID 743086).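 Further: HepG2 liver cells carrying the AhR DRE luciferase reporter; series mostly up to about 70 µM; nearly all actives have a fitted effect of over 45% in size.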 The method, boiled down: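 HepG2-AhR-luc (HG2L7.5c1) cells, 4000/well, were preincubated 5 h at 37C, exposed to compound in qHTS format for 24 hr at 37C, then given CellTiter-Fluor for 30 min; viability was read as fluorescence in the reporter wells.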

Inconclusive results are not listed. Values without a mark were called inactive. Active and inactive are the calls of the source. Unless noted, the call rests on the fitted dose curve; in most records, active means well fitted curve in the direction sought with a large enough effect in the repeat runs; inconclusive means weak or mixed curves; inactive means no such curve, though single readings can be large; an effect the other way counts as inactive or inconclusive.
On the % scale 0 is the no-effect control and ±100 the full control effect.

Sequence of Peroxisome proliferator-activated receptor gamma (Homo sapiens) (P37231 whole entry, looked up): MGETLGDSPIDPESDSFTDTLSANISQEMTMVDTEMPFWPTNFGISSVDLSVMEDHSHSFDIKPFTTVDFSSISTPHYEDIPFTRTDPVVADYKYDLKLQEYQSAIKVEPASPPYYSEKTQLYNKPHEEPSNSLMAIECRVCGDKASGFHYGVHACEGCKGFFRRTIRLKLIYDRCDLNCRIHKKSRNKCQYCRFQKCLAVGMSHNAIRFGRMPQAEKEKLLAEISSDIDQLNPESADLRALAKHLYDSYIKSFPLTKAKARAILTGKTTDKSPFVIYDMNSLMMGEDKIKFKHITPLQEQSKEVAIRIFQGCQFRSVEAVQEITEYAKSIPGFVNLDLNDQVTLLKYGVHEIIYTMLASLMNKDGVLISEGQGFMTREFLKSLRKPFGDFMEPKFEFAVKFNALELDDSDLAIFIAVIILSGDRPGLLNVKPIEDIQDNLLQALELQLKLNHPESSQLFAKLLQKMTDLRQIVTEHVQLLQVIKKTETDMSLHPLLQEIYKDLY
Sequence of Aryl hydrocarbon receptor (Homo sapiens) (P35869 whole entry, looked up): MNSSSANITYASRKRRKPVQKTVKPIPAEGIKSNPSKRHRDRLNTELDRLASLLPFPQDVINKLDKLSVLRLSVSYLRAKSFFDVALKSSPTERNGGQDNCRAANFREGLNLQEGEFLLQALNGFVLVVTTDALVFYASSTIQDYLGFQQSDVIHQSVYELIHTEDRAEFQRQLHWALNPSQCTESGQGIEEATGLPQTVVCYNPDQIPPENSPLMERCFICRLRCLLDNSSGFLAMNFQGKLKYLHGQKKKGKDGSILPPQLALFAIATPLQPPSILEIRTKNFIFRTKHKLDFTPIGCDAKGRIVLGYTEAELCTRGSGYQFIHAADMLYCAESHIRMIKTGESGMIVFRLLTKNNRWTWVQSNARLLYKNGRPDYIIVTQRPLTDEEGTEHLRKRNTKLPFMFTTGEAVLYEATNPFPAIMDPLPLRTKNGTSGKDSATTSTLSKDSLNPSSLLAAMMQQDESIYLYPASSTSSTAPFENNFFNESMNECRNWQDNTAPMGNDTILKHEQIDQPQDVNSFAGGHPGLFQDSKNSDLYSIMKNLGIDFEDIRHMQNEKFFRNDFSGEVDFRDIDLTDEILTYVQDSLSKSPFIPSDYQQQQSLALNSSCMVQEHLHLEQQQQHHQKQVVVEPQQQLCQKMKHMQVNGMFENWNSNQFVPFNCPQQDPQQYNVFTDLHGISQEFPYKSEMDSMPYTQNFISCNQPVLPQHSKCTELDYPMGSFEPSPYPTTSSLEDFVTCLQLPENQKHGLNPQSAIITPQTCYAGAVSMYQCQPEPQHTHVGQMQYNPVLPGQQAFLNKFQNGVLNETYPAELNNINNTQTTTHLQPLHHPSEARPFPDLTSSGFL

Consider `O=C1CCC(=O)N1Cl`, for which the Potency result in experiment [1], in [2], in experiment [5] and in [7] was “inactive” in each case. The compound was classed as inactive in experiment [3], in [4], in experiment [6] and in experiment [8].
`O=S(=O)(O)c1ccc2c(N=Nc3ccc(S(=O)(=O)O)c4ccccc34)c(O)c(S(=O)(=O)O)cc2c1`: the Potency in experiment [1] is 18.8 µM (active). Moreover, the Potency entry in [2] and in experiment [9] was “inactive” in each case. Moreover, in experiment [3], the ratio activity, negative = inhibition is -16.6% [at 5.95 µM]. The activity change, negative = cytotoxicity was -3.57% [at 5.95 µM] in experiment [4] and 0.481% [at 5.95 µM] in experiment [7]. For the same compound, the activation is 7.21% [at 8.36 µM] in experiment [5] and -0.859% [at 5.95 µM] in [8]. Besides, in [6], the viability change, negative = cytotoxic is -0.964% [at 8.36 µM].
Turning to `CCCCCCCCCCCCCCCCCC#N`, the Potency entry in [1], in [10], in [9], in experiment [5] and in experiment [7] was “inactive” throughout. The result in [3], in experiment [4], in experiment [6] and in [8] was inactive.
In the case of `C=CC(=O)CCCCC`, the Potency entry in [1], in [2], in [9], in experiment [5] and in experiment [7] was “inactive” throughout. For the same compound, the compound was called inactive in experiment [4], in experiment [6] and in experiment [8].
For the compound `C=CCCCCCCCC`, the Potency result in experiment [1], in experiment [10], in experiment [9], in experiment [5] and in experiment [7] was “inactive” throughout. In addition, the outcome in experiment [3], in experiment [4] and in experiment [6] was inactive.
On to `CC(=O)OC(C)=O`, for which the Potency result in experiment [1], in [10], in [9], in [5] and in [7] was “inactive” each time. The call in experiment [3], in experiment [4] and in experiment [6] was inactive.
For the compound `Cc1cc(-c2ccccc2)nnc1NCCN1CCOCC1`, the Potency result in [1], in [10], in experiment [5] and in experiment [7] was “inactive” throughout. The compound was classed as inactive in [3], in experiment [4], in experiment [6] and in [8].
With `COC(=O)c1cc(Cl)cc(Cl)c1`, the Potency entry in experiment [1], in experiment [10], in [5] and in experiment [7] was “inactive” each time. Also, the outcome in [3], in [6] and in [8] was inactive.
As to `CC1=C(C(=O)O)N2C(=O)[C@@H](NC(=O)[C@H](N)c3ccccc3)[C@H]2SC1`, the Potency entry in [1], in experiment [10] and in experiment [7] was “inactive” throughout. Further, the result in experiment [4], in [6] and in experiment [8] was inactive.
Take `CN(C)CCN(C)CCO`: the Potency entry in [1], in [10], in experiment [9] and in experiment [7] was “inactive” throughout. Moreover, the compound was classed as inactive in experiment [3], in experiment [4] and in experiment [6].
As to `Cc1ccnc(N)c1`, the Potency entry in experiment [1], in experiment [10], in [5] and in experiment [7] was “inactive” in each case. Moreover, the outcome in experiment [3], in experiment [4] and in experiment [6] was inactive.
`O=C(O)c1cc2ccccc2nc1C(=O)O`: the Potency entry in experiment [1], in experiment [9], in experiment [5] and in experiment [7] was “inactive” in each case. Also, the outcome in [3], in experiment [4], in [6] and in [8] was inactive.
For the compound `CCCCCCCCCOC(=O)c1ccccc1C(=O)OCCCCCCCCC`, the Potency result in [1], in experiment [10], in experiment [9], in experiment [5] and in experiment [7] was “inactive” each time. Besides, the compound was classed as inactive in [4], in [6] and in experiment [8].
On to `CCCC(=O)OCCC(C)CCC=C(C)C` (stereo not given), for which the Potency result in experiment [1], in experiment [10], in experiment [9] and in experiment [5] was “inactive” each time. Also, the call in experiment [4] and in [6] was inactive. Moreover, the Potency in experiment [7] is 49 µM (active).
As for `CC(C)(CO)C(O)C(=O)NCCCO` (stereo not given), the Potency result in experiment [1], in [10], in [5] and in experiment [7] was “inactive” each time. For the same compound, the compound was called inactive in experiment [4].
Consider `Cc1c(N)cccc1Cl`, for which the Potency result in [1], in experiment [10], in experiment [9] and in experiment [7] was “inactive” each time. Moreover, the compound was classed as inactive in experiment [3], in experiment [4], in experiment [6] and in [8].
As for `Cn1nnc2c(C(N)=O)ncn2c1=O`, the Potency result in experiment [1], in [10], in [9] and in experiment [5] was “inactive” each time. Also, the compound was called inactive in experiment [4] and in [6].
`CC1CCc2c(N3CCC(O)CC3)c(F)cc3c(=O)c(C(=O)O)cn1c23` (stereo not given): the Potency result in experiment [1], in experiment [10], in experiment [9] and in experiment [7] was “inactive” in each case. Further, the outcome in experiment [4], in experiment [6] and in [8] was inactive.
Take `C[C@H]1[C@@H](c2ccccc2)NC(=O)N1C`: the Potency entry in experiment [1], in [10], in [5] and in [7] was “inactive” in each case. Further, the call in experiment [3], in [4], in experiment [6] and in experiment [8] was inactive.
As for `CCCCCC/C=C/C(=O)OC`, the Potency result in experiment [1], in experiment [10], in experiment [9], in experiment [5] and in experiment [7] was “inactive” in each case. Also, the compound was classed as inactive in experiment [4], in experiment [6] and in experiment [8].
With `C=C(C)C1CC=C(C)C(=O)C1` (stereo not given), the Potency entry in experiment [1], in [10], in experiment [5] and in [7] was “inactive” each time. Besides, the result in experiment [4], in [6] and in experiment [8] was inactive.
Turning to `CCOc1cccc(N)c1`, the Potency result in [1], in experiment [10], in [5] and in experiment [7] was “inactive” in each case. The compound was classed as inactive in experiment [3], in experiment [4] and in experiment [6].
Consider `CC12CCC(C1)C(C)(C)C2O` (stereo not given), for which the Potency entry in [1], in experiment [10], in [9] and in experiment [7] was “inactive” in each case. Besides, the compound was called inactive in [3] and in experiment [6].
As for `Fc1ccccc1`, the Potency entry in experiment [1], in experiment [10] and in experiment [7] was “inactive” each time. In addition, the result in [4] and in experiment [6] was inactive.

These data come from PubChem BioAssay (Tox21).
